# From PubChem BioAssay (NCATS)
# Values joined by “and” are separate entries in the source; they are usually repeats but may differ in a detail not shown here. Equal values may be shown once. Unmarked numbers belong to inactive results. Records with an inconclusive call do not appear. A call without a number means that no potency is given here. Active and inactive are the calls of the source. Unless noted, calls come from the whole dose curve; as a rule, active = well fitted curve in the direction sought with a large enough effect; inconclusive = small, poorly fitted or top-dose-only effect, or another doubt; inactive = no such curve, though single readings can be large; an effect the other way counts as inactive or inconclusive. Bridge positions count the residues as written; N and C are the ends. Square brackets hold non-standard residues; d marks the D form. Peptide text beside a SMILES is read from it. * marks the point of attachment. Octanoyl(6-Me) = CCC(C)CCCCC(=O)*; Dab = NCC[CH](N)C(=O)O
# Key:
# [1] = target: Cytochrome P450 1A2 (Homo sapiens) (UniProt P05177); assay: p450-cyp1a2 (AID 410; calls by dose curve; note: potency is the fitted concentration of half-maximal effect)
# Summary of the method: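 Luminescent demethylation readout: Luciferin-ME (100uM, equal to Km) turned over by 20nM CYP1A2 for 60 min at room temperature after NADPH regeneration addition, following 10 min compound preincubation. Normalization used 57 uM furafylline as full inhibition.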
# [2] = target: Glucocorticoid receptor (Homo sapiens) (UniProt P04150); assay: GR-GFP Redistribution (AID 450;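 active = compounds whose dose series gives a full or clear partial fitted curve of increased nuclear translocation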; note: potency is the fitted concentration of half-maximal effect); settings: U2OS GR-GFP nuclear translocation, laser cytometry, 2 h
# [3] = target: Cytochrome P450 3A4 (Homo sapiens) (UniProt P08684); assay: qHTS Assay for Activators of Cytochrome P450 3A4 (AID 885); note: nearly all actives have a fitted effect of over 65% in size
# Summary of the method: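 Using 20nM recombinant human CYP3A4 in potassium phosphate (200mM), substrate Luciferin-PPXE at 25uM, luminescent luciferin detection followed a 60-min RT NADPH reaction; data scaled to 57 uM ketoconazole.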
# [4] = target: Cytochrome P450 2D6 (Homo sapiens) (UniProt P10635); assay: qHTS Assay for Inhibitors and Substrates of Cytochrome P450 2D6 (AID 891);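 note: luciferin methyl ether substrate demethylated by CYP2D6 with NADPH regeneration; nearly all actives have a fitted effect of over 60% in size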
# Summary of the method: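 Luminescent read-out of luciferin formed by 5 nM human CYP2D6 demethylating 30 uM Luciferin-ME EGE (Km level) over 60 min at room temperature after NADPH regeneration addition. Data normalized to full inhibition by 1.43 uM quinidine.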
# [5] = target: DNA dC->dU-editing enzyme APOBEC-3G (Homo sapiens) (UniProt Q9HC16); assay: qHTS for inhibitors of Vif-A3G interactions: Validation (AID 588379)
# Summary of the method: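 Yellow fluorescence (Ex 488, Em 500-530) of Vif-coexpressing HeLa A3G-eYFP cells, scanned by Acumen cytometer, reports blocked A3G degradation. Cells plated at 700/well overnight at 37 deg C before compound addition, then a further overnight compound incubation at 37 deg C.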
# [6] = target: ATP-dependent 6-phosphofructokinase (Trypanosoma brucei brucei) (UniProt O15648); assay: qHTS Assay to Find Inhibitors of T. brucei phosphofructokinase: hit validation (AID 492961);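 note: luminescence reports ADP formed as PFK phosphorylates fructose-6-phosphate with ATP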
# Summary of the method: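 Compounds titrated; %activity normalized to 0x and 1x enzyme controls, curve-fitted. Readout: ADP-Glo luminescence after 45 min room-temperature reaction of 1.25 nM PFK, 0.1 mM ATP, 0.5 mM F6P, pH 8.0.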
# [7] = S16 Schwann cell viability assay (CellTiter-Glo assay) (AID 624031);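 note: native untransfected S16 rat Schwann cells; cellular ATP luminescence as a viability measure; nearly all actives have a fitted effect of over 70% in size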
# Summary of the method: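 Concentration-effect curves come from CellTiter-Glo luminescence of S16 rat Schwann cells after 24 h compound exposure. Each reading was normalized to DMSO wells (0%) and wells without cells, and curves were ranked by r2 and response magnitude.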
# [8] = S16 Schwann cell PMP22 intronic element beta-lactamase assay (AID 624044; calls by dose curve; note: nearly all actives have a fitted effect of over 15% in size; note: potency is the fitted concentration of half-maximal effect)
# Summary of the method: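 Beta-lactamase reporter under a PMP22 intronic regulatory element in stable S16 rat Schwann cells; 24 h compound exposure. 460 nm blue signal normalized between DMSO (0%) and potassium clavulanate, with 535 nm FRET tracking viability; curves classed by r2 and response.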
# [9] = system: CP250; assay: qHTS profiling for inhibitors of Plasmodium falciparum proliferation (AID 504749); note: nearly all actives have a fitted effect of over 60% in size; note: potency is the fitted concentration of half-maximal effect; settings: P. falciparum in erythrocytes, SYBR Green DNA, 72 h; series mostly up to 28.7 µM
# Summary of the method: (§1)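 Each compound contacts P. falciparum-infected red blood cells for 72 h at 37 C; lysis buffer (Tris, EDTA, saponin, Triton X, SYBR Green I) is added and fluorescence measured next morning; values normalized to controls.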
# [10] = system: P93_24; assay: as above; settings: P. falciparum in erythrocytes, SYBR Green DNA, 72 h; series mostly up to 28.7 µM
# Summary of the method: as §1
# [11] = Cell Viability - SK-N-SH (AID 435; calls by dose curve;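 note: potency is the fitted concentration of half-maximal effect; compound exposure lasted 40 h at 37 °C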); settings: SK-N-SH neuroblastoma cell viability qHTS
# Summary of the method: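 SK-N-SH human neuroblastoma cells (1500/well) were exposed to compounds in complete medium for 40 h at 37 °C, and intracellular ATP was then measured by CellTiter-Glo luminescence. AC50 was taken from Hill fits, normalized to DMSO and 100 uM tamoxifen.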
# [12] = Cell Viability - LYMP2-015 (AID 971); note: nearly all actives have a fitted effect of over 55% in size
# Summary of the method: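 Cytotoxicity readout: decrease in intracellular ATP (CellTiter-Glo luminescence) in 2500 LYMP2-015 lymphoblastoid cells/well after 24 h compound exposure at 37 C. Concentration-response data fitted with the standard Hill equation to give AC50.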
# [13] = qHTS assay to identify small molecules that stimulate interleukin-8 (IL-8) secretion (AID 651758; active = well fitted activation curve with a large enough effect in the signal ratio; the % refers to the signal ratio)
# Summary of the method: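 Compounds are added to THP-1 cells (2000 per well) and left 16 hrs at 37 C. A labeled anti-IL-8 antibody pair is then added, and IL-8 secretion is measured by time-resolved FRET after 1-3 hrs at room temperature.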
# [14] = Confirmation and Secondary Assay for Modulators of Hemoglobin Beta Chain Splicing at IVS2 654 locus (AID 910);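 note: HeLa cells stably carrying EGFP split by mutant beta-globin IVS2-654 intron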
# Summary of the method: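 HeLa cells stably expressing EGFP interrupted by β-globin IVS2-654 intron, seeded overnight in Opti-MEM/2% FCS, then treated 2 days at 37 °C. Restored splicing read as total peak GFP intensity per well by laser scanning cytometry (488 nm excitation, 500–520 nm emission); 500 nM antisense PNA as control.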
# [15] = Confirmation and Secondary Assay for Modulators of Hemoglobin Beta Chain Splicing at IVS2 705 locus (AID 930);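 note: HeLa cells stably expressing the EGFP-705 splicing reporter; GFP fluorescence per well restored by corrected splicing of the IVS2-705 intron in EGFP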
# Summary of the method: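 Assay measures total GFP intensity per well in HeLa EGFP-705 cells after 2 days with compound; mis-splicing normally truncates EGFP, so fluorescence indicates corrected splicing.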
# [16] = qHTS Assay for Identifying Gametocytocidal Compounds (AID 743244); note: potency is the fitted concentration of half-maximal effect;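 for max response: actives lower the fluorescent signal which means gametocytes are killed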; settings: P. falciparum 3D7 stage III-V gametocytes, alamarBlue, 72 h; max response: active compounds read low
# Summary of the method: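 Compounds are pinned into medium, gametocytes (stage III–V, 3D7, 20,000 cells/well) added, and plates held 72 h at 37 °C in 5% CO2. AlamarBlue follows for 24 h before fluorescence reading.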
# [17] = Cellular Toxicity (caspase-3) H-4-II-E (AID 663); settings: Potency: caspase-3 activation;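 note: cells exposed to compound for 16 hr before readout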
# Summary of the method: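 H-4-II-E rat hepatoma, 1500 cells/well, 5 hr settle at 37 °C; compound 16 hr, 37 °C, complete medium; Caspase-Glo 3/7, 20 min RT; luminescence. DMSO = 0%, 100 uM tamoxifen = 100%; Hill-equation AC50.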
# [18] = target: Androgen receptor (Homo sapiens) (UniProt P10275); assay: qHTS assay for small molecule agonists of androgen receptor signaling (AID 588515; active = well fitted curve in the direction sought with a large enough effect in the signal ratio, with a control signal flat; the % refers to the signal ratio); settings: AR-UAS-bla HEK293, beta-lactamase ratio, agonist 16 h; active compounds read high
# Summary of the method: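 Stimulation of an AR-responsive β-lactamase reporter in GripTite HEK293 cells was measured after 16 h compound exposure at 37 °C, via CCF4 fluorescence after 2 h RT. EC50 from Hill fits, normalized to R1881 at 30 nM.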
# [19] = target: Androgen receptor (Homo sapiens) (UniProt P10275); assay: qHTS assay for small molecule antagonists of androgen receptor signaling (AID 588516; active = well fitted curve in the direction sought with a large enough effect in the signal ratio, with a control signal flat, not every such curve was filed as active; the % refers to the signal ratio)
# Summary of the method: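 AR-UAS-bla-GripTite HEK 293 cells (2000/well, 5 h at 37 C) received compound titrations, then R1881 at 10 nM final; after 16 h at 37 C, CCF4 dye 2 h RT, beta-lactamase fluorescence read; IC50 from Hill fits.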
# Chain of Cytochrome P450 3A4 (Homo sapiens) (P08684 whole entry, looked up): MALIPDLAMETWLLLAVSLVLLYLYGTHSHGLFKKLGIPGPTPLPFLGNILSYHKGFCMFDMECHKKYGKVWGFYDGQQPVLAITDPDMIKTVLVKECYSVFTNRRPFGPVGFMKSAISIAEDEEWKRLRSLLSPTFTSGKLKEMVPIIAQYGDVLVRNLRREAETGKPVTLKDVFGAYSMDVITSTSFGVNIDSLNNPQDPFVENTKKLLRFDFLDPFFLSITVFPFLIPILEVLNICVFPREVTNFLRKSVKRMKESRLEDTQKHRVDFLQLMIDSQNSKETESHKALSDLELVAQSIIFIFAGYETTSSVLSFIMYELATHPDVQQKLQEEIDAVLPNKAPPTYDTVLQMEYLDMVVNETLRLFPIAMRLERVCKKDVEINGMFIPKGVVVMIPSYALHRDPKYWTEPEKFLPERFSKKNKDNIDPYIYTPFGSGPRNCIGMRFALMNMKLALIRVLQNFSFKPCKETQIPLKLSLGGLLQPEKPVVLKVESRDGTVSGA
# Chain of Androgen receptor (Homo sapiens) (P10275 whole entry, looked up): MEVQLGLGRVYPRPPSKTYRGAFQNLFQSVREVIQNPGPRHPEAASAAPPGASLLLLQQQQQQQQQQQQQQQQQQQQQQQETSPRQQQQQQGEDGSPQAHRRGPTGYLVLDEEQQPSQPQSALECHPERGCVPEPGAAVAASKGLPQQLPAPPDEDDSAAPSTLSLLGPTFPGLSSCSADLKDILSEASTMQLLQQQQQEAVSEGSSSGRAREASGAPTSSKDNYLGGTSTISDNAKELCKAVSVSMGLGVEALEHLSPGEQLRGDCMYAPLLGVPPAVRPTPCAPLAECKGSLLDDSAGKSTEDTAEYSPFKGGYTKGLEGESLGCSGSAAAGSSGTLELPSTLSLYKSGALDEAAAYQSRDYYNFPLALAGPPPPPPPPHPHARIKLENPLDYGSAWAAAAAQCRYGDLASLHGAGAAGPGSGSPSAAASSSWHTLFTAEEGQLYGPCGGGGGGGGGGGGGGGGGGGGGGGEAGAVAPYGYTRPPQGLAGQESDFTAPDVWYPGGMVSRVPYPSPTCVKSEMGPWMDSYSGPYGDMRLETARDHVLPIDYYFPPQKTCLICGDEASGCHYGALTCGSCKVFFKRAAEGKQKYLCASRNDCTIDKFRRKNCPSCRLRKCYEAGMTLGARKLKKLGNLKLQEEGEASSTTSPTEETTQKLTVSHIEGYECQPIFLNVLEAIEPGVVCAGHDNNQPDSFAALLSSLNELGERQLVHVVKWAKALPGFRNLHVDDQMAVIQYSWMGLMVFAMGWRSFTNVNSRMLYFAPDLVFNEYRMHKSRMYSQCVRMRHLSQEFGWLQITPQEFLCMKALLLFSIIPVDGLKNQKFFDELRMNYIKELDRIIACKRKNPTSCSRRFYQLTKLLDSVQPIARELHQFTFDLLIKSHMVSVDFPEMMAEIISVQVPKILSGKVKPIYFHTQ
# Chain of ATP-dependent 6-phosphofructokinase (Trypanosoma brucei brucei) (O15648 whole entry, looked up): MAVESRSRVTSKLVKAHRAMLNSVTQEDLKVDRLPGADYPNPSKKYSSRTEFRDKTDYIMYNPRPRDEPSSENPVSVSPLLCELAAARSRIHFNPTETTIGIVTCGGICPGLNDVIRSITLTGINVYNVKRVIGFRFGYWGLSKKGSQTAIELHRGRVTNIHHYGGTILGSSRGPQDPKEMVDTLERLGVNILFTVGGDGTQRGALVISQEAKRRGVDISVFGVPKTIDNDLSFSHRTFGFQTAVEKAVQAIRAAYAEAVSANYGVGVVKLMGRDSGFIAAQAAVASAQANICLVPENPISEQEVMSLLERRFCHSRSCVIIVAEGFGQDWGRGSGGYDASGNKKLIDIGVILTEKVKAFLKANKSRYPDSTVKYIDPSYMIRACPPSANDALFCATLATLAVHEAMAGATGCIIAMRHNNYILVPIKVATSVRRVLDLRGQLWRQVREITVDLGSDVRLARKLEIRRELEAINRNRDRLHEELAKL
# Chain of Cytochrome P450 2D6 (Homo sapiens) (P10635 whole entry, looked up): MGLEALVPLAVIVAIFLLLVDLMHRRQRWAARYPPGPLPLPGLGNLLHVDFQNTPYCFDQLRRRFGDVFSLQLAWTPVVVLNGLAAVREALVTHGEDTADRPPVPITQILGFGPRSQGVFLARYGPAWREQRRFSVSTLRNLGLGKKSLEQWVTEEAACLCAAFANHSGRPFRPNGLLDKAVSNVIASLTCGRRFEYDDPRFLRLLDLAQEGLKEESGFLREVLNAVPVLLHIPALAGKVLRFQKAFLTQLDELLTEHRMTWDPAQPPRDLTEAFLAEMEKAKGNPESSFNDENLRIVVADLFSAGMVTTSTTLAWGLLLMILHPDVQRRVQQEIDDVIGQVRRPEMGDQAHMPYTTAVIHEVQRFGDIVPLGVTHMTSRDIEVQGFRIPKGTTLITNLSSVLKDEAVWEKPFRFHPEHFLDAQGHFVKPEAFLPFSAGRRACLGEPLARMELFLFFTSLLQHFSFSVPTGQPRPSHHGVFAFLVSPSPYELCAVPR
# Chain of Cytochrome P450 1A2 (Homo sapiens) (P05177 whole entry, looked up): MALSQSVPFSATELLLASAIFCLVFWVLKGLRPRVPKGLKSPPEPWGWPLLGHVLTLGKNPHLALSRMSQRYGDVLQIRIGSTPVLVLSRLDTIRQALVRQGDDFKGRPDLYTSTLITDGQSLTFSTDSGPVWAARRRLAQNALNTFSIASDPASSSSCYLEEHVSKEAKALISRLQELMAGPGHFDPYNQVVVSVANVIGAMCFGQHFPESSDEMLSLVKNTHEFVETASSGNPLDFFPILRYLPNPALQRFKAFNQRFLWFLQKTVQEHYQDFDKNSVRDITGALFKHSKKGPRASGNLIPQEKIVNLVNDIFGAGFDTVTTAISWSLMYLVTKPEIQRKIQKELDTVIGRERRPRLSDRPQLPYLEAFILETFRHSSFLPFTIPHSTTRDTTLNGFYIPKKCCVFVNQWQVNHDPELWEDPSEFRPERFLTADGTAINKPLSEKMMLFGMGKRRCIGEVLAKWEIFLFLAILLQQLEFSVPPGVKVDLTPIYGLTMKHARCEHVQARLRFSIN
# Chain of Glucocorticoid receptor (Homo sapiens) (P04150 whole entry, looked up): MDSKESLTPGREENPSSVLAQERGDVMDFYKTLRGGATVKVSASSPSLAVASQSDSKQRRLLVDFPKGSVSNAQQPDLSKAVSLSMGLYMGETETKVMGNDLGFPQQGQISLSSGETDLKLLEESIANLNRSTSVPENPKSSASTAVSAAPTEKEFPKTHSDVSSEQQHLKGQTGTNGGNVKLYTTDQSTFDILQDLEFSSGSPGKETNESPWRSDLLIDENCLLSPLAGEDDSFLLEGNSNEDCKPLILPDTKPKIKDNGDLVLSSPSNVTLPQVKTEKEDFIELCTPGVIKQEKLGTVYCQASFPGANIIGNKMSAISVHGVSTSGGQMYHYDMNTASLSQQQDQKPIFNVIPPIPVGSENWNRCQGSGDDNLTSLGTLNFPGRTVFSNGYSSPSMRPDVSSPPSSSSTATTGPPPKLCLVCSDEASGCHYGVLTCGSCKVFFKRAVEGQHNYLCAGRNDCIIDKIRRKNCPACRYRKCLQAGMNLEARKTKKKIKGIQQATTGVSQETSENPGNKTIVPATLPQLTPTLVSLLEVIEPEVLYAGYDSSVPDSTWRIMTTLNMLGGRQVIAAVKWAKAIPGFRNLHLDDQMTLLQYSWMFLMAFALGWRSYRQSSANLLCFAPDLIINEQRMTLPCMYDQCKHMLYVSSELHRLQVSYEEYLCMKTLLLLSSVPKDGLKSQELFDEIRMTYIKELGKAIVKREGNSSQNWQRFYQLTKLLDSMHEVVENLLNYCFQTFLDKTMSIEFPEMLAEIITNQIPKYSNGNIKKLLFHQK
# Chain of DNA dC->dU-editing enzyme APOBEC-3G (Homo sapiens) (Q9HC16 whole entry, looked up): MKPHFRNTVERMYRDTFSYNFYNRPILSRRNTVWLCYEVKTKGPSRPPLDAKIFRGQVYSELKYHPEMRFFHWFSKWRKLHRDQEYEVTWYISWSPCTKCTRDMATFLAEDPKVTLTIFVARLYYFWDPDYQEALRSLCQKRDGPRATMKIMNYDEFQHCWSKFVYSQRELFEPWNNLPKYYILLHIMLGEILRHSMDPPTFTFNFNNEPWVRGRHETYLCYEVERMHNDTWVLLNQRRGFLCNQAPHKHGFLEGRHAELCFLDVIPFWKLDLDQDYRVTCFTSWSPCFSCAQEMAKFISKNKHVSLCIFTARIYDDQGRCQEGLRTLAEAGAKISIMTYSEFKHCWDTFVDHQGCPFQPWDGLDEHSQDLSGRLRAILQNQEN
compound,measurement,setting,value
O=c1cc(-c2cccc(O)c2)oc2c(O)c(O)ccc12,Potency,[1],0.1 µM (active)
same,Potency,[2],> 46 µM
same,outcome,[3],inactive
same,Potency,[4],inactive
same,outcome,[5],inactive
CC1CCC(C(C)C)C(OC(=O)c2ccccc2O)C1 (stereo unspecified),outcome,[6],inactive
same,Potency,[7],inactive
same,Potency,[8],inactive
same,Potency,[9],inactive
same,Potency,[10],inactive
CCC(=O)O[C@@H](OP(=O)(CCCCc1ccccc1)CC(=O)N1C[C@H](C2CCCCC2)C[C@H]1C(=O)O)C(C)C (stereo partly specified),outcome,[6],inactive
same,Potency,[7],inactive
same,Potency,[9],inactive
CC(=O)O[C@@]12CO[C@@H]1C[C@H](O)[C@@]1(C)C(=O)[C@H](O)C3=C(C)[C@@H](OC(=O)C(O)[C@@H](NC(=O)OC(C)(C)C)c4ccccc4)C[C@@](O)([C@@H](OC(=O)c4ccccc4)[C@H]21)C3(C)C (stereo partly specified),outcome,[6],inactive
same,Potency,[10],0.0562 µM (active)
Nc1nc(Cl)nc2c1ncn2C1CC(O)C(CO)O1 (stereo unspecified),Potency,[8],3.55 µM (active)
c1ccc2scnc2c1,Potency,[11],> 92 µM
same,Potency,[12],inactive
same,Potency,[13],inactive
CCCCCCCCCCCCC[N+](C)(C)Cc1ccccc1,Potency,[14],inactive
same,Potency,[15],inactive
O=S(=O)(O)c1ccccc1,Potency,[11],> 92 µM
same,Potency,[12],inactive
CCC(C)CCCCC(=O)NC(CCN)C(=O)NC(C(=O)NC(CCN)C(=O)NC1CCNC(=O)C(C(C)O)NC(=O)C(CCN)NC(=O)C(CCN)NC(=O)C(CC(C)C)NC(=O)C(Cc2ccccc2)NC(=O)C(CCN)NC1=O)C(C)O (stereo unspecified) ({Octanoyl(6-Me)}-[Dab]T[Dab][Dab][Dab]FL[Dab][Dab]T; lactam 4-C; configuration not given here),Potency,[14],inactive
same,Potency,[15],inactive
same,Potency,[8],inactive
same,Potency,[9],inactive
Nc1nc(-c2ccc(Cl)c(Cl)c2)c(-c2ccncc2)s1,outcome,[3],inactive
N[C@@H](C(=O)N[C@@H]1C(=O)N2C(C(=O)O)=C(Cl)CC[C@H]12)c1ccccc1,max response,[16],3.49%
CO/N=C(/C(=O)N[C@@H]1C(=O)N2C(C(=O)O)=CCS[C@H]12)c1csc(N)n1,Potency,[7],inactive
same,Potency,[8],inactive
same,Potency,[9],inactive
same,Potency,[10],inactive
COc1cc(/C=C/C(=O)N2CCC=CC2=O)cc(OC)c1OC,outcome,[3],inactive
same,Potency,[14],inactive
same,Potency,[15],inactive
Cc1cc(CC(C)CC(C)(C)C)n(O)c(=O)c1 (stereo unspecified),outcome,[6],inactive
same,Potency,[8],2.51 µM (active)
same,Potency,[9],1.12 µM (active)
same,Potency,[10],2.24 µM (active)
CC1(C)S[C@@H]2[C@H](NC(=O)COc3ccccc3)C(=O)N2[C@H]1C(=O)O,outcome,[6],inactive
same,Potency,[8],inactive
same,Potency,[9],inactive
same,Potency,[10],inactive
CC(C)(CO)C(O)C(=O)NCCCC(=O)O (stereo unspecified),Potency,[7],inactive
same,Potency,[8],inactive
O=C(O)c1ccccc1C(c1ccc(O)cc1)c1ccc(O)cc1,Potency,[17],inactive
same,activation,[18],7.12% and 7.97%
same,outcome,[19],inactive
N=C(N)c1ccc(OCCCOc2ccc(C(=N)N)cc2Br)c(Br)c1,Potency,[16],7.08 µM (active)
O=NCc1ccc([N+](=O)[O-])o1,outcome,[6],inactive
same,Potency,[7],inactive
same,Potency,[8],inactive
CCO[Si](CCCN)(OCC)OCC,Potency,[17],inactive
same,Potency,[12],inactive
CC1=CC(C)(C)Nc2ccccc21,outcome,[3],inactive
same,Potency,[13],inactive
CCCCOCCO,Potency,[17],inactive
same,Potency,[13],inactive
COC(=O)c1ccc(C=O)cc1,Potency,[11],> 92 µM
Clc1cc(Cl)c(Cl)c(Cl)c1Cl,Potency,[12],inactive
same,Potency,[13],inactive
C/C=C\c1ccc(OC)cc1,Potency,[11],> 92 µM
same,Potency,[14],inactive
same,Potency,[15],inactive
same,Potency,[12],inactive
same,outcome,[6],inactive
same,Potency,[7],inactive
same,Potency,[13],inactive
same,Potency,[9],inactive
same,Potency,[10],inactive
